IDE exosite FP: exo-site inhibitors of human IDE, primary screen, biochemical, fluorescence anisotropy, probe displacement; purified IDE, FL-6b probe fluorescence polarization; stronger effect = lower value; z-score at 20 µM; hit rate 6.3% among 17,000; AID 1259349, 2017;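 active means z-score of -3 or lower, meaning strong loss of probe binding signal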;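 further: His-tagged human IDE residues 42-1019 made in E. coli with 30 nM FL-6b probe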
Target sequence (P14735 42-1019 limits assumed): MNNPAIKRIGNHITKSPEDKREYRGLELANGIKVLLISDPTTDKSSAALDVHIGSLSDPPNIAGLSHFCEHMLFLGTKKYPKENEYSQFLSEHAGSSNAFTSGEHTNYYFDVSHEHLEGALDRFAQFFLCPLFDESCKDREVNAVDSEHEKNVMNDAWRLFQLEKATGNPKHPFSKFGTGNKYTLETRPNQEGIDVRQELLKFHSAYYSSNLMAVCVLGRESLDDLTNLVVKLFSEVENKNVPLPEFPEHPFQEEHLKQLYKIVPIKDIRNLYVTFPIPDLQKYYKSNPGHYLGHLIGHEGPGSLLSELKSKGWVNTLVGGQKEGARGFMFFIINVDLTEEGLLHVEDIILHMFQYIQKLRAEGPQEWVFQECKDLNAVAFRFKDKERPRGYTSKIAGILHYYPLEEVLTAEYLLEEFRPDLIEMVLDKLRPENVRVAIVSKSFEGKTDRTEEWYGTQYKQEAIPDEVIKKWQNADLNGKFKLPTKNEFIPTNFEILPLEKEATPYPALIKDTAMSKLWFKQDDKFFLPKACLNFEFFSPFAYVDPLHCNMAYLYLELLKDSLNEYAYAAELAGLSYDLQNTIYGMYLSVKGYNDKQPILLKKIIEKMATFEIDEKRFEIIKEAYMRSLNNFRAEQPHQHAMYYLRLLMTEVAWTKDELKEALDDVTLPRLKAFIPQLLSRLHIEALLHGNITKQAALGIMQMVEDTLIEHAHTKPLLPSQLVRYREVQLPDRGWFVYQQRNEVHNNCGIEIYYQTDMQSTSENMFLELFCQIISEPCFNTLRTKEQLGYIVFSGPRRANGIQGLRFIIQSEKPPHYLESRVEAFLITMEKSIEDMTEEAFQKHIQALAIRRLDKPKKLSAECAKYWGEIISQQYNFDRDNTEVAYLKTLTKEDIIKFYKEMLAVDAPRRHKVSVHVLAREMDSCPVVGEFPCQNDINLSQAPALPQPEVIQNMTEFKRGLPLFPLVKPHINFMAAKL
* marks the source's active call; other numbers are inactive results. Only a selection was taken, and hits are over-represented in it overall.

SMILES | IDE exosite FP
Cc1ccccc1-c1ccc([C@H]2[C@H]3CN(C(=O)CN4CCOCC4)CCCCN3[C@H]2CO)cc1 | -2.2
COc1cccc(-c2ccc([C@H]3[C@@H](CO)N4CCCCN(S(=O)(=O)c5cn(C)cn5)C[C@@H]34)cc2)c1 | 0.93
CS(=O)(=O)N1CC(=O)N2[C@H](C1)[C@@H](c1ccc(C#CCc3ccccc3)cc1)[C@@H]2CO | -3.2*
O=C(Nc1ccccc1F)N1CC(=O)N2[C@H](C1)[C@@H](c1ccc(C#Cc3ccccc3)cc1)[C@@H]2CO | -2.8
CC(C)C#Cc1ccc([C@H]2[C@H]3CN(C(=O)NC(C)C)CCCCN3[C@H]2CO)cc1 | -0.26
O=C(c1ccccn1)N1CC(=O)N2[C@@H](CO)[C@H](c3ccc(C#CCc4ccccc4)cc3)[C@@H]2C1 | -1.1
Cc1noc(C)c1S(=O)(=O)Nc1ccc2c(c1)CC(=O)N([C@H](C)CO)C[C@H](C)[C@@H](CN(C)Cc1ccc(Oc3ccccc3)cc1)O2 | -3.6*
C[C@@H]1CN([C@@H](C)CO)C(=O)c2ccccc2-c2ccccc2CO[C@@H]1CN(C)S(=O)(=O)c1cn(C)cn1 | -0.27
CC(=O)N1[C@H](CN(C)C(=O)C2CCC2)[C@@H](c2ccccc2)[C@@H]1CO | 3
COCC#Cc1ccc([C@H]2[C@@H](CO)N3C(=O)CN(C(=O)Nc4ccc(F)cc4)C[C@H]23)cc1 | 2.6
CC(C)(O)C#Cc1ccc([C@@H]2[C@@H](CO)N3CCCCN(C(=O)c4cccnc4)C[C@H]23)cc1 | 3.5
COCC#Cc1ccc([C@@H]2[C@H]3CN(C(=O)COC)CCCCN3[C@H]2CO)cc1 | 0.85
CCCNC(=O)N1CC(=O)N2[C@H](CO)[C@H](c3ccc(C#Cc4cccc(OC)c4)cc3)[C@@H]2C1 | -2
O=C(O)C[C@@H]1C[C@H]2c3cc(NC(=O)Cc4ccncc4)ccc3O[C@H]2[C@H](CO)O1 | -0.54
O=C(c1ccncc1)N1CCCCN2[C@H](C1)[C@H](c1ccc(C#Cc3ccccn3)cc1)[C@@H]2CO | -2.2
Cc1ccc(S(=O)(=O)Nc2ccc3c(c2)C(=O)N([C@@H](C)CO)C[C@H](C)[C@H](CN(C)S(=O)(=O)c2cccs2)OCCCC[C@@H](C)O3)cc1 | 0.086
CC(C)CC#Cc1ccc([C@@H]2[C@@H](CO)N3CCCCN(C(=O)NC4CCCC4)C[C@@H]23)cc1 | 1.8
CCCNC(=O)N1CC(=O)N2[C@H](C1)[C@@H](c1ccc(-c3ccccc3)cc1)[C@@H]2CO | -5.6*
COCC#Cc1ccc([C@H]2[C@H]3CN(C(=O)C4CC4)CC(=O)N3[C@H]2CO)cc1 | 0.41
COc1ccc(-c2ccc([C@@H]3[C@@H](CO)N4C(=O)CN(C(=O)Cc5ccccn5)C[C@@H]34)cc2)cc1 | -1.9
O=C(CN1CCOCC1)N[C@@H]1CC[C@@H](CCn2cc(C3CC3)nn2)O[C@@H]1CO | -0.96
CCC(=O)N1CC2(CCN(C(=O)Nc3ccccc3F)CC2)c2c([nH]c3cc(OC)ccc23)[C@@H]1CO | -0.62
COc1ccccc1-c1ccc([C@@H]2[C@@H](CO)N3CCCCN(C(=O)c4ccncc4)C[C@H]23)cc1 | -0.66
O=C(C[C@@H]1C=C[C@H](NC(=O)Nc2cccc(F)c2)[C@@H](CO)O1)NCC1CCCCC1 | 1.2
Cc1cccc(-c2ccc([C@H]3[C@H]4CN(C(=O)c5ccncc5)CCCCN4[C@H]3CO)cc2)c1 | -3*
SMILES | IDE exosite FP
COc1ccc(C[C@@H]2CCn3cc(nn3)COC[C@@H](C)NC2=O)cc1 | 1.4
COCCNC(=O)[C@H]1[C@H](CO)[C@H]2Cn3c(cccc3=O)[C@@H]1N2Cc1cccc(Cl)c1 | 1.6
N#C[C@@H]1N[C@@H](CO)[C@@H]1c1ccc(C#CC2CCCC2)cc1 | 3.8
COc1ccc(-c2ccc([C@@H]3[C@H](C#N)N(C(=O)c4cccnc4)[C@H]3CO)cc2)cc1 | -1.9
O=C(C1CC1)N1CC(=O)N2[C@H](CO)[C@@H](c3ccc(C#Cc4cccc(F)c4)cc3)[C@@H]2C1 | -5.7*
C[C@@H]1CCCCO[C@H](CN(C)Cc2ccncc2)[C@H](C)CN([C@@H](C)CO)C(=O)c2cc(NC(=O)Cc3ccccc3)ccc2O1 | -0.043
O=C1CN(S(=O)(=O)c2ccccc2)C[C@@H]2[C@H](c3ccc(C4=CCCC4)cc3)[C@@H](CO)N12 | 5.3
O=C(Nc1ccccc1F)N1CC(=O)N2[C@H](CO)[C@@H](c3ccc(C#CC4CC4)cc3)[C@@H]2C1 | -0.9
CCS(=O)(=O)N1CC(=O)N2[C@H](CO)[C@@H](c3ccc(-c4ccccc4)cc3)[C@H]2C1 | 3.3
O=C(C[C@@H]1CC[C@@H]2[C@H](COC[C@H](O)CN2Cc2ccc(C(F)(F)F)cc2)O1)N1CCc2ccccc2C1 | -0.64
Cc1cccc(-c2ccc([C@@H]3[C@H](CO)N4C(=O)CN(C(=O)c5ccccc5)C[C@@H]34)cc2)c1 | -4.6*
CC(=O)N1CCCCN2[C@H](CO)[C@@H](c3ccc(-c4ccccc4)cc3)[C@H]2C1 | -0.77
COc1ccccc1-c1cn(CC[C@@H]2CC[C@H](NC(=O)C3CCCCC3)[C@H](CO)O2)nn1 | -0.75
COc1ccccc1NC(=O)N1CC(=O)N2[C@H](CO)[C@@H](c3ccc(C#CC4CC4)cc3)[C@@H]2C1 | -2
O=C(Cc1ccccn1)N1CC(=O)N2[C@H](CO)[C@H](c3ccc(C#CC4CCCCC4)cc3)[C@@H]2C1 | -0.63
CC(=O)N1CCCCN2[C@H](C1)[C@@H](c1ccc(-c3ccc(C)cc3)cc1)[C@@H]2CO | -0.53
COc1cccc(-c2ccc([C@H]3[C@@H](C#N)N(C(=O)c4ccccn4)[C@H]3CO)cc2)c1 | -3.8*
CN(C)CC(=O)N1CCCCN2[C@H](CO)[C@@H](c3ccc(-c4cccnc4)cc3)[C@@H]2C1 | 1.9
Cc1ccccc1-c1ccc(C2[C@H]3CNC[C@@H]2N3S(=O)(=O)c2ccccc2)cc1 (some centres not stated) | -1.5
CCNC(=O)C[C@H]1CC[C@@H]2[C@H](COC[C@H](O)CN2C(=O)C2CCCC2)O1 | 0.34
Cc1ccccc1-c1ccc2c(c1)O[C@H](CN(C)C(=O)Nc1ccc(C(F)(F)F)cc1)[C@H](C)CN([C@@H](C)CO)S2(=O)=O | -0.15
Cc1ccccc1-c1ccc([C@H]2[C@H](CO)N3CCCCN(C(=O)Nc4ccccc4)C[C@@H]23)cc1 | -3.9*
O=C(Nc1cc(F)ccc1F)N1CC(=O)N2[C@@H](CO)[C@H](c3ccc(-c4cccnc4)cc3)[C@@H]2C1 | 1.6
COc1ccccc1-c1ccc([C@H]2[C@H]3CN(C(=O)NC4CCCC4)CCCCN3[C@H]2CO)cc1 | -14*
CCCNC(=O)N1[C@H](C#N)[C@H](c2ccc(-c3cccc(OC)c3)cc2)[C@H]1CO | -1.9
CCC(=O)N1CC(=O)N2[C@H](CO)[C@@H](c3ccc(C#CCc4ccccc4)cc3)[C@H]2C1 | 0.71
CO[C@H]1CN(C)C(=O)c2ccc(NC(=O)Nc3ccccc3)cc2OC[C@H](C)N(C(=O)CC2CC2)C[C@H]1C | 0.46
COc1ccc(-c2ccc([C@@H]3[C@@H](CO)N4C(=O)CN(C(=O)C5CCCC5)C[C@@H]34)cc2)cc1 | -0.91
COc1ccc(C#Cc2ccc([C@H]3[C@@H](CO)N4C(=O)CN(C(C)=O)C[C@@H]34)cc2)cc1 | 3.9

Bioassay records from PubChem BioAssay.
